Screening data: PubChem BioAssay, Broad Institute
Calb FLC – affects C. albicans growth with fluconazole | C. albicans CaCi-2 (fluconazole-resistant clinical isolate) + fluconazole, Alamar Blue growth, 48 h | growth inhibition, % (no concentration beside the values) | actives 0.57% (n = 300,000) | AID 1979;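 active means growth inhibition above about 58% in most replicates, limit read from the data, passing the limit was not always enough; inconclusive means exactly half the replicates above a set limit; inactive means most replicates below a set limit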;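 further: all wells also contain fluconazole at 8 µg/ml as a sub-toxic cotreatment; 0% = median of DMSO wells and 100% = median of geldanamycin control wells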
Shn3 3UTR inh – Schnurri-3 reporter inhibition in Clone20 osteoblasts. Clone20 osteoblast Shn3 3'UTR firefly luciferase, 24 h. inhibition, % at 12.5 µM. actives 0.52% (n = 360,000). AID 588674;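 active means mean inhibition of at least 75% with every replicate also reaching 75%; inconclusive means mean inhibition at least 75% but some replicate below; inactive means mean inhibition below 75%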;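 further: 0% = median of neutral control wells and 100% = pilot-screen positive control compound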
Beta cell apopt – blocks beta cell apoptosis; INS-1E cytokine-induced death, ATP luminescence, 48 h; percent of positive-control rescue, neutral wells zero; protection from apoptosis, % (test concentration not listed); actives 0.8% (n = 300,000); AID 435005;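 active means Every replicate reaches about 75%, or at least half do and their mean reaches it too, limit read from the data; inconclusive means At least half of replicates reach the limit but their mean does not; inactive means Under half of replicates reach the limit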;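 further: 0% = cytokine-treated negative control wells and 100% = positive control rescue; higher means more ATP so stronger rescue from cytokine killing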
CSC inhib – blocks cancer stem cells; cancer stem cell-like cells viability, luminescence; inhibition, % at 7.5 µM; actives 1.1% (n = 300,000); in the data active means inhibition above about 75%; inconclusive means no clear call, values can overlap the other calls; tested in HMLE shEcad cells
PfHsp90 set2 – inhibits growth of yeast expressing Plasmodium falciparum Hsp90 | S. cerevisiae expressing PfHsp90, BacTiter-Glo ATP, 48 h; yeast lacking PDR1 and PDR3 efflux regulators | inhibition, % at 9.4 µM | actives 0.32% (n = 310,000) | AID 504621;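 active means every replicate shows inhibition above about 80%, whatever the replicate mean, limit read from the data; inconclusive means mean inhibition reaches the set limit but some replicate falls short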;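 further: 0% = DMSO neutral controls and 100% = 20 µM radicicol positive controls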
Numbers without * were called inactive; u = inconclusive; x = not tested or not shown. In the library only some 2.2% were active in any assay of this set; here they are far more common.

SMILES	Calb FLC	Shn3 3UTR inh	Beta cell apopt	CSC inhib	PfHsp90 set2
Nc1ccccc1-n1cccc1	-1.6	-73.4	-3.0	4.4	-4.5
c1csc(-c2nc(NCC3CCCO3)c3ccccc3n2)c1 (stereo not given)	20.3	13.6	-7.7	x	-1.4
CCC(C)c1ccc(S(=O)(=O)N2CCN(C(=O)c3ccc(Cl)c(S(=O)(=O)N4CCOCC4)c3)CC2)cc1 (stereo not given)	x	89.7*	x	x	2.8
O=C1NCN(c2ccccc2)C12CCN(CCCC(c1ccc(F)cc1)c1ccc(F)cc1)CC2	x	54.8	1.0	78.5*	-0.1
CC(C)c1ccc(C(=O)N2CCCCC2c2cc(C(=O)NCc3cccnc3)no2)cc1 (stereo not given)	x	-7.1	x	x	x
CCN(CC)S(=O)(=O)c1ccc(N2CCOCC2)c(NC(=O)c2nn(C(C)C)c(=O)c3ccccc23)c1	x	86.1*	x	x	x
Cc1ccc(C)c(SCC(=O)NCC(c2ccco2)N2CCCCC2)c1 (stereo not given)	0.0	-9.7	-0.8	2.6	x
Cc1cc(C)n(-c2nc(SCCN(C)C)c3c4c(sc3n2)CCCC4)n1	78.8*	52.9	30.5	-6.3	x
COc1ccccc1NS(=O)(=O)c1cccc(C(=O)NCC(c2cccs2)N2CCOCC2)c1 (stereo not given)	x	7.8	5.9	-7.7	13.9
CC[n+]1c(/C=C/Nc2ccccc2)sc2ccccc21	2.7	91.7*	60.0	-5.4	11.7
COc1ccccc1-n1c(=O)oc2ccc(Cl)cc2c1=O	x	1.2	104.3*	x	17.0
COc1ccc(-c2sc3cc4c(cc3c2C#CC2(N)CCCCC2)OCO4)cc1	x	-3.6	2.5	129.6*	-6.7
NC1=NC[C@H](Cc2ccc(O)cc2)N1CCCCC1CCCCC1	34.7	76.6	101.8*	-25.9	-12.1
O=C(c1ccccc1F)n1c2c(c3ccccc31)CCCC2	-8.6	-31.7	1.1	50.6	6.1
CCOC(=O)CC/C(=N\NC(N)=O)c1ccc(OC)c(Cl)c1	2.8	-26.6	-15.1	-10.6	-7.9
Cc1ccc(S(=O)(=O)Nc2ccc(C(OC(=O)c3ccccc3[N+](=O)[O-])(C(F)(F)F)C(F)(F)F)cc2)cc1	-6.1	-8.1	110.0*	107.0*	0.0
O=C1CCc2cc(Br)ccc2O1	x	15.7	x	x	12.2
Cc1cc(C)c(S(=O)(=O)c2ccc(Cl)cc2)c(Cl)n1	24.6	-3.8	2.2	-11.7	66.7
Cc1ccccc1/C=C1\SC(=S)N(/N=C/c2cc([N+](=O)[O-])ccc2O)C1=O	84.8*	6.2	6.9	5.5	-22.9
Cc1nn(-c2ccccc2)nc1CNC(=O)C1CCC1	-10.7	-27.8	-1.1	5.7	8.9
COc1ccc(-c2cc([C@H]3[C@H]4C=CC[C@@H](C)[C@@H]4C(=O)N3Cc3ccccc3)ccc2F)cc1OC	-7.2	-10.3	6.6	-1.2	-6.9
O=S(=O)(NCCN1CCOCC1)c1ccc(Cl)s1	90.2*	-22.8	-4.5	-5.9	1.3
Cc1c(C(=O)Nc2nc(-c3ccccn3)cs2)oc2ccccc12	x	16.9	84.3*	109.3*	u
COCCCNC(=O)c1csc([C@@H]2O[C@H](CO)[C@H](O)[C@H](O)[C@H]2O)n1	x	0.5	x	x	x
O=[N+]([O-])c1ccc(/C=N/N=C/c2ccc([N+](=O)[O-])o2)o1	x	98.1*	x	x	16.5
SMILES	Calb FLC	Shn3 3UTR inh	Beta cell apopt	CSC inhib	PfHsp90 set2
Cc1cc(C(=O)OCC(=O)Nc2ccc(S(N)(=O)=O)cc2)c2ccccc2n1	126.8*	22.0	-1.6	-2.2	10.0
CCN1CCN(Cc2ccc(NC(=O)c3ccc(C)c(NC(=O)c4ccc5n[nH]nc5c4)c3)cc2C(F)(F)F)CC1	-8.0	-12.4	-9.6	x	-12.8
COc1ccc(-c2ccc3oc(-c4ccc(OC)cc4)c(C#CC4(O)CCCCC4)c3c2)cc1	2.1	-7.6	0.3	77.2*	8.7
Cc1ccc2c(c1)c1c(n2CC(O)CNC(CO)(CO)CO)CCCC1 (stereo not given)	3.4	-13.6	0.0	-13.4	23.5
O=C1C2C3C=CC(C3)C2C(=O)N1CN(Cc1ccccc1)CN1C(=O)C2C3C=CC(C3)C2C1=O (stereo not given)	-13.8	-13.6	2.7	-2.8	113.1*
COc1ccc(C(C#N)=Cc2ccc(N(C)CCC#N)cc2)cc1	x	-62.5	x	x	x
CCOc1ccc(C(=O)CCC(=O)NCC(=O)Nc2c(C)cccc2C)cc1	x	13.0	-2.1	x	-4.7
CCN(CC)S(=O)(=O)c1cccc(NC(=O)CNc2cccc(S(=O)(=O)N3CCOCC3)c2)c1	-7.1	88.1*	56.3	2.8	-21.2
O=C(C(Br)=Cc1ccccc1)c1ccccc1	x	96.6*	x	x	x
COc1cc(C(=O)NCC(=O)NCC(c2ccco2)N2CCCCC2)cc(OC)c1OC (stereo not given)	x	-13.8	4.2	x	12.8
CN(C)C1(CNC(=O)C2CCN(S(=O)(=O)c3cccc(C(F)(F)F)c3)CC2)CCCCC1	1.8	-5.8	x	10.1	10.7
CC(C)Cc1nc2oc3c(Cl)ncnc3c2c2c1CCC2	8.9	-14.4	-3.5	85.8*	-37.1
Cc1occc1C(=O)Nc1ccc(OCc2ccccc2)cc1	0.2	-98.0	18.2	90.1*	17.6
C[C@H]1[C@H](C)CC[C@]2(C(=O)O)CC[C@]3(C)C(=CC[C@@H]4[C@@]5(C)CC[C@H](O)C(C)(C)[C@@H]5CC[C@]43C)[C@H]12	x	-5.9	22.4	65.8	9.9
Cc1ccc(S(=O)(=O)N(C)C)cc1NC(=S)NC(=O)C12CC3CC(CC(C3)C1)C2	-1.5	75.3	x	76.6*	-20.2
Cc1c(C(=O)N(Cc2ccccc2)C(C)C)cnn1-c1ccccc1	12.4	8.9	-5.7	-7.7	3.3
CN(c1ccccc1)c1ccc(/C=C(\C#N)c2nnc3n2CCCCC3)cc1[N+](=O)[O-]	-21.0	-8.0	3.6	80.0*	-20.3
COC(=O)c1c(NC(=O)c2ccco2)sc2c1CCC2	-5.2	-17.6	4.4	76.5*	-23.4
CSc1ccccc1C(=O)N1CCC2(CC1)CC(=O)c1ccccc1O2	-13.8	13.4	x	-17.4	x
COCCNC(=O)C/C(C)=N/NC(=O)C(=O)NC1CCCCC1	9.2	-2.9	-8.0	x	-13.7
